# PI5P4K alpha inh: qHTS for Inhibitors of phosphatidylinositol 5-phosphate 4-kinase (PI5P4K) | PI5P4Kalpha enzyme, ADP-Glo luminescence, 60 min; hits give low values | max response, % | 330,000 tested, 1.2% active; active means max response of -50% or lower; inconclusive means between -30% and -50%; inactive means -30% or higher; further: value at the top dose of about 77 µM
#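 Reactions run in 0.038 M HEPES pH 7.4, 0.28 mM EGTA, 0.1% CHAPS and 5% DMSO, with PI5P4Kalpha, substrate, compound and 5 microM ATP final, one hour at room temperature. Readout is ADP-Glo luminescence.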
# WRN helicase inh: qHTS for Inhibitors of WRN Helicase; WRN helicase unwinding, fluorescent forked duplex, kinetic; 360,000 tested, 0.46% active; Bifunctional 3'-5' exonuclease/ATP-dependent helicase WRN (Homo sapiens), Q14191; Potency, µM (titrated, usually from 114 µM), for the others: top-dose activity change, negative = inhibition, actives largely listed as inhibitors; AID 651768, 2012; further: potency means the concentration at half of the fitted maximal effect; nearly all actives have a fitted effect of over 55% in size
#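 Fluorescence dequenching readout, ex 525 nm/em 598 nm, kinetic mode: forked duplex DNA (100 nM final) with adjacent fluorophore and quencher unwound by WRN (20 nM final) with 2 mM ATP. Compound preincubation 15 min, room temperature.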
# USP1-UAF1 inh: Inhibitors of USP1/UAF1: Primary Screen. AID 743255, 2014. recombinant USP1/UAF1, Ub-Rhodamine cleavage fluorescence. Potency, µM (highest dose often 57.1 µM), for inactives: at the top dose activity change, negative = inhibition, most hits filed as inhibitors. 390,000 tested, 0.23% active; further: potency means the concentration at half of the fitted maximal effect; nearly all actives have a fitted effect of over 60% in size
#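 1 nM enzyme complex + cpd, 15 min RT; start with Ub-Rho 150nM final; kinetic fluorescence ex 480/em 540, 6 reads q60 s. Buffer 50mM HEPES pH 7.8, 0.5mM EDTA, 0.1 mg/ml BSA, 1mM TCEP, 0.01% Tween-20.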
# PLK1 PBD block: qHTS for Inhibitors of PLK1-PDB (polo-like kinase 1 - polo-box domain): Primary Screen; Serine/threonine-protein kinase PLK1 (Homo sapiens), P53350; Plk1 PBD binding of FITC phosphopeptide, fluorescence polarization; Potency, µM, without a hit: max response, negative = inhibition, most hits filed as inhibitors; 360,000 tested, 2.8% active; AID 720504, 2013; further: potency means the concentration at half of the fitted maximal effect; series mostly up to about 57 µM; nearly all actives have a fitted effect of over 65% in size
# USP2a block: qHTS Assay for Inhibitors of Ubiquitin-specific Protease USP2a Using CHOP2 as the Reporter | AID 463254, 2010 | USP2 core, Ub-CHOP2 coupled fluorogenic reporter, 485/531 | 330,000 tested, 0.01% active | Ubiquitin carboxyl-terminal hydrolase 2 (Homo sapiens), O75604 | Potency, µM (top dose mostly 38.3 µM), without a hit: at the top dose activity change, negative = inhibition, actives largely listed as inhibitors;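 further: potency means the concentration at half of the fitted maximal effect; plate controls were DMSO wells for no effect and full inhibition by NEM control for full effect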
#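 USP2 core (10nM final) preincubated 30min RT with compound in 20mM Tris-HCl pH 8.0, 2mM CaCl2, 2mM beta-mercaptoethanol, 0.05% CHAPS; 25nM Ub-CHOP2 plus 25nM reporter substrate added, fluorescence (Ex485/Em531) read after 60min.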
# * marks the source's active call; other numbers are inactive results; ? = inconclusive; . = not tested or not shown; [ ] = another dose, or the depositor's remark. Only some compounds are listed: those with a hit (about 3.3% of all), similar ones and a draw of the others. Unless noted, the call rests on the fitted dose curve; in most records, active means well fitted curve in the direction sought with a large enough effect; inconclusive means small, poorly fitted or top-dose-only effect, or another doubt; inactive means no such curve, though single readings can be large; an effect the other way counts as inactive or inconclusive. Unless noted, on the % scale 0 is the no-effect control and ±100 the full control effect.
SMILES,PI5P4K alpha inh,WRN helicase inh,USP1-UAF1 inh,PLK1 PBD block,USP2a block
Cc1ccc(O)c(C)c1,-1,-3%,?,-9%,-3%
CCn1c(O)c(C=NCc2cccs2)c(=O)[nH]c1=O,-25,9%,-17%,15µM*,-5%
Cc1ccc(N2C(=O)NC(=O)/C(=C\C=C\c3ccco3)C2=O)cc1,-29,?,-18%,1.9µM*,10%
Cc1ccc(Cn2cccc(C(=O)Nc3cc(C)on3)c2=O)cc1,.,.,-10%,.,.
Cc1ccc(-n2cc(CNC(C)Cc3cnccn3)c(-c3cccc(C)c3)n2)cc1 (configuration not stated),-1,-5%,-17%,7%,-1%
O=C1CN(C(=O)COC(=O)Cc2ccccc2)c2ccccc2N1,-12,6%,-15%,30µM*,2%
O=C(COc1ccccc1F)N1CCN(Cc2cc(=O)n3nc(-c4ccccc4Cl)sc3n2)CC1,.,.,0%,.,.
O=C1NC(=O)N(c2ccc3c(c2)OCO3)C(=O)/C1=C/c1ccc(N2CCCC2)o1,-1,-4%,?,71%,18%
CN(C)c1ccc(C=C2C(=O)NC(=O)NC2=O)cc1,?,-28%,-12%,3µM*,.
Cc1cccc(NC(=O)Cn2cc(C(=O)C3CC3)c3ccccc32)c1C,1,?,-10%,-6%,1%
CN1CCN(c2ccc(N)cc2Cl)CC1,?,-5%[57.1 µM],-11%,15µM*,1%
CN1C(=O)/C(=C/c2ccc(N3CCCCCC3)o2)C(=O)NC1=S,-14,-19%,?,51%,4%
Cc1ccc(C)c(CN2C(=O)c3ccccc3S(=O)(=O)c3ccc(C(=O)N4CCCCCC4)cc32)c1,.,.,40%,.,.
Cc1ccc(C(C)C)c(OCC(=O)N2CCN(CCc3ccncc3)CC2)c1,.,.,-5%,.,.
CCOC(=O)c1c(N)n(CCCOC(=O)c2ccco2)c2nc3ccccc3nc12,-2,-8%,-19%,-15%,0%
O=C1CC(=O)N(Cc2ccccc2)C(=S)N1,?,-31%,-13%,-22%,2%
Cc1ccc(N2C(=O)NC(=O)/C(=C\c3cc(C)n(-c4cc(C(=O)O)cc(C(=O)O)c4)c3C)C2=O)cc1,-52*,?,1%,?,1%
O=c1c2ccccc2nc(/C=C\c2ccccc2[N+](=O)[O-])n1-c1ccccc1O,-2,-28%,-10%,2%,3%
COc1cccc(CN2CCC(n3nccc3NC(=O)CCOc3ccccc3)CC2)c1O,3,?,5%,-11%,.
CN1C(=O)/C(=C\c2ccc(N3CCCCCC3)cc2)C(=O)NC1=S,-56*,-17%,-7%,2.1µM*,4%
CCN(C[C@H]1N[C@@](CC)(C(=O)OC)[C@H]2C(=O)N(Cc3ccccc3)C(=O)[C@@H]12)S(=O)(=O)c1ccc(C)cc1,1,-3%,?,-2%,-4%
CCOC(=O)c1ccc(N=Cc2c(O)n(-c3ccccc3F)c(=S)[nH]c2=O)cc1,-27,79µM*,-19%,-1%,1%
CCOC(=O)c1ccccc1OC(=O)NNc1ccccc1,-2,-1%,?,-7%,.
CN(C)c1ccc(C=C2C(=O)NC(=S)NC2=O)cc1,-72*,35µM*,-25%,2.7µM*,.
O=[N+]([O-])c1nccn1CC(O)CN1CC1 (configuration not stated),-5,-8%,.,-4%,.
Cn1cc(/C=C2\C(=O)NC(=O)N(c3ccccc3)C2=O)c2ccccc21,3,-12%[11.6 µM],?,-13%,2%
CCOC(=O)c1ccc(NC(=O)N2C[C@@H]3C[C@@H](C2)c2cccc(=O)n2C3)cc1,0,4%,-14%,-7%,2%
CN1C(=O)N(C)C(=O)C2(Cc3c(ccc4ccccc34)N(C)C2)C1=O,-3,-12%,-17%,8.4µM*,1%
Cc1cc(/C=C2\C(=O)NC(=O)N(c3cccc(F)c3)C2=O)c(C)n1-c1ccc(C(=O)O)c(Cl)c1,?,-12%[11.6 µM],-24%,-21%,3%
